From PMC12431657, “Discovery and mechanistic insights of dibenzoylmethane as a broad spectrum inhibitor of coronavirus” (PLOS Pathogens, 2025)
Where a name gives a salt, the structure may show the parent alone. Read-outs that look alike come from different tables or passages of the source. About 60 (2%) of roughly 3,300 compounds showed an effect of 50% or more. For the sample, strong results were picked, then their nearest neighbours and some compounds at random.

Tested on: HCoV-OC43
Design: species or system RD; HTS, protection from HCoV-OC43 induced cell death, luminescent cell viability (CellCounting-Lite 2.0), inhibition rate
Conditions: 24 h post infection, 1 h compound pre-incubation, 10 µM, inhibitor

## OC1OC[C@@H](O)[C@H](O)[C@@H]1O (stereo partly drawn) [D-Lyxose]
  OC43 Inhibition rate: -0.4%

## C=C1C(=O)[C@]23[C@H](O)[C@H]1CC[C@H]2[C@@]12CO[C@]3(O)[C@@H](O)[C@@H]1C(C)(C)CC[C@@H]2O [Oridonin]
  OC43 Inhibition rate: 17.2%

## C=C1C(=O)[C@@]23[C@@H]4OC5O[C@@]2(O)[C@@H](O)[C@@H]2C(C)(C)CC[C@@H](O)[C@]52[C@@H]3CC[C@@H]14 [ponicidin]
  OC43 Inhibition rate: 75.9%

## C=C1C(=O)[C@@]23[C@H](O)C[C@@H]4C(C)(C)CC[C@H](O)[C@@]4(CO)[C@@H]2CC[C@@H]1[C@H]3O [Kamebakaurin]
  OC43 Inhibition rate: -2.9%

## CC(C)(CC(=O)O)CC(=O)O [3,3-Dimethylglutaric acid]
  OC43 Inhibition rate: -0.3%

## C/C=C(\C)C(=O)OC1c2c(ccc3ccc(=O)oc23)OC(C)(C)C1OC(=O)/C(C)=C/C (centres unmarked) [Praeruptorin B]
  OC43 Inhibition rate: 7.3%

## C/C=C(/C)C(=O)O[C@@H]1c2c(ccc3ccc(=O)oc23)OC(C)(C)[C@@H]1OC(=O)/C(C)=C\C [(-)-Anomalin]
  OC43 Inhibition rate: 32.9%

## C/C=C(/C)C(=O)OC(C)(C)[C@@H]1Cc2c(ccc3ccc(=O)oc23)O1 [Columbianadin, columbianadin]
  OC43 Inhibition rate: 107.6%

## Nc1ccccc1C(=O)C[C@@H](N)C(=O)O [D-Kynurenine]
  OC43 Inhibition rate: -6.1%

## CCCCCCCC/C=C\CCCCCCCC(=O)NCc1ccccc1 [N-Benzyloleamide]
  OC43 Inhibition rate: 56.9%

## CCCCCCCCCCCCCCCCCC(=O)NCc1ccccc1 [N-Benzyloctadecanamide]
  OC43 Inhibition rate: -0.1%

## CCCCC/C=C\C/C=C\CCCCCCCC(=O)NCc1ccccc1 [N-Benzyllinoleamide]
  OC43 Inhibition rate: 40%

## COc1cc([C@@H]2[C@H]3CO[C@@]4(O)C(=O)[C@@H]2C=C([C@H]2Oc5cc(O)cc(O)c5C(=O)[C@@H]2O)[C@@H]34)ccc1O [Silydianin]
  OC43 Inhibition rate: -0.1%

## O=C(/C=C/c1ccccc1)OCc1ccccc1 [Benzyl cinnamate]
  OC43 Inhibition rate: 2%

## O=C(CCCCCCCCc1ccc(O)cc1)c1c(O)cccc1O [Malabaricone B]
  OC43 Inhibition rate: 54%

## O=C(CCc1ccc(O)cc1)c1c(O)cc(O)cc1O [Phloretin]
  OC43 Inhibition rate: -0.3%

## O=C(CCCCCCCCc1ccc(O)c(O)c1)c1c(O)cccc1O [Malabaricone C]
  OC43 Inhibition rate: 12.2%

## CCCCCCCCCCCCCCCCCCCCC [Heneicosane]
  OC43 Inhibition rate: -0.3%

## CO[C@H]1[C@@H](O)[C@H](O[C@@H]2[C@@H](C)O[C@@H](O[C@H]3CC[C@@]4(C)[C@@H](CC[C@@]56O[C@@]57CC[C@@H](C(C)=O)[C@@]7(C)[C@H](OC(C)=O)[C@@H](OC(=O)c5ccccc5)[C@H]46)C3)C[C@H]2OC)O[C@H](C)[C@H]1O [Tenacissoside I]
  OC43 Inhibition rate: -4%

## Cc1ccc(O)c(O)c1 [4-Methylcatechol]
  OC43 Inhibition rate: -0.9%

## COc1cc(O)c(C(=O)/C=C/c2ccc(O)cc2)c(OC)c1 [Flavokawain C]
  OC43 Inhibition rate: 4.2%

## COc1cc(O)c(C(=O)/C=C/c2ccccc2)c(OC)c1 [Flavokawain B]
  OC43 Inhibition rate: 58.3%

## COc1cc(O)c(C(=O)/C=C/c2ccccc2)c(O)c1 [Pinostrobin chalcone]
  OC43 Inhibition rate: 0%

## O=C(N[C@@H](c1ccccc1)[C@@H](O)C(=O)O)c1ccccc1 [N-Benzoyl-(2R,3S)-3-phenylisoserine]
  OC43 Inhibition rate: 0.3%

## C/C=C(/C)C(=O)O [Angelic acid]
  OC43 Inhibition rate: -0.3%

## CCOC(=O)/C=C/c1ccccc1 [Ethyl cinnamate]
  OC43 Inhibition rate: -1.2%

## CC(=O)OC/C1=C\[C@H]2[C@@H](OC(=O)/C=C/c3ccccc3)[C@@H](C)C[C@]2(OC(C)=O)C(=O)/C(C)=C/[C@@H]2[C@H](CC1)C2(C)C [Euphorbia factor L7a]
  OC43 Inhibition rate: 75.3%

## CC(=O)OC/C1=C/C[C@H]2[C@@H](/C=C(\C)C(=O)[C@@]3(OC(C)=O)C[C@H](C)[C@H](OC(=O)c4ccccc4)[C@@H]3[C@H]1OC(C)=O)C2(C)C [Euphorbia factor L7b]
  OC43 Inhibition rate: 8.6%

## COc1cccc(-c2oc3ccccc3c(=O)c2O)c1 [3'-Methoxyflavonol]
  OC43 Inhibition rate: -2%

## c1cc2c(c3c1CC1c4cc5c(cc4CCN1C3)OCO5)OCO2 (racemic) [(±)-Stylopine]
  OC43 Inhibition rate: -0.3%

## O[C@H]1[C@H]2c3cc4c(cc3CN3CC[C@H](C[C@@H]1O)[C@H]23)OCO4 [Dihydrolycorine]
  OC43 Inhibition rate: 0%

## O[C@H]1[C@H]2c3cc4c(cc3CN3CCC(=C[C@@H]1O)[C@H]23)OCO4 [Lycorine]
  OC43 Inhibition rate: 60.9%

## OCc1cccc2ccccc12 [1-Naphthalenemethanol]
  OC43 Inhibition rate: 2.9%

## CC(C)=CCC[C@](C)(O[C@@H]1O[C@H](CO)[C@@H](O)[C@H](O)[C@H]1O)[C@H]1CC[C@]2(C)[C@@H]1[C@H](O)C[C@@H]1[C@@]3(C)CC[C@H](O)C(C)(C)[C@@H]3CC[C@]12C [Ginsenoside C-K]
  OC43 Inhibition rate: 38.7%

## COc1cc(/C=C/C(=O)OC[C@H]2O[C@H](O[C@]3(CO)O[C@H](CO)[C@@H](O)[C@@H]3O)[C@H](O)[C@@H](O)[C@@H]2O)cc(OC)c1O [Sibiricose A1]
  OC43 Inhibition rate: 2.3%

## COc1ccc2cc1Oc1ccc(cc1)C[C@H]1c3cc(c(OC)cc3CCN1C)Oc1c(O)c(OC)cc3c1[C@H](C2)N(C)CC3 [Fangchinoline]
  OC43 Inhibition rate: 41.6%

## COc1ccc2cc1Oc1ccc(cc1)C[C@H]1c3cc(c(OC)cc3CCN1C)Oc1c(OC)c(OC)cc3c1[C@H](C2)N(C)CC3 [tetrandrine]
  OC43 Inhibition rate: 79.7%

## COc1cc2c3cc1Oc1c(OC)c(OC)cc4c1[C@@H](Cc1ccc(O)c(c1)Oc1ccc(cc1)C[C@@H]3N(C)CC2)N(C)CC4 [Berbamine]
  OC43 Inhibition rate: 0%

## Oc1ccc(CC2NCCc3cc(O)c(O)cc32)cc1 (centres unmarked) [Higenamine (hydrochloride)]
  OC43 Inhibition rate: 0.1%

## Oc1ccc2[nH]ccc2c1 [5-Hydroxyindole]
  OC43 Inhibition rate: 1.1%

## COc1c2c(cc3oc(CO)cc(=O)c13)O[C@H](C(C)(C)O)C2 [Cimifugin]
  OC43 Inhibition rate: 0.3%

## OC1COC(O)CO1 (centres unmarked) [1,4-Dioxane-2,5-diol]
  OC43 Inhibition rate: 1.3%

## COc1c(C(C)C)cc2c(c1O)[C@@]1(C(=O)O)CCCC(C)(C)[C@@H]1CC2 [12-O-Methylcarnosic acid]
  OC43 Inhibition rate: 54.1%

## CC(C)c1cc2c(c(O)c1O)[C@@]13CCCC(C)(C)[C@@H]1C[C@@H]2OC3=O [Carnosol]
  OC43 Inhibition rate: -0.4%

## CC(C)c1ccc2c(c1)CC[C@H]1[C@](C)(C(=O)O)CCC[C@]21C [Dehydroabietic acid]
  OC43 Inhibition rate: -0.5%

## COc1cc(C=CC(=O)O)cc(OC)c1O (stereo in doubt) [Sinapinic acid]
  OC43 Inhibition rate: 1.1%

## NC1CCN(c2nc3c(cc2F)c(=O)c(C(=O)O)cn3-c2ccc(F)cc2F)C1 (centres unmarked) [Tosufloxacin (tosylate hydrate)]
  OC43 Inhibition rate: 58.8%

## CCn1cc(C(=O)O)c(=O)c2ccc(C)nc21 [Nalidixic acid]
  OC43 Inhibition rate: 0.1%

## O=C(O)C(O)c1ccc(O)c(O)c1 (centres unmarked) [3,4-Dihydroxymandelic acid]
  OC43 Inhibition rate: -0.2%

## CC(C)=CCC/C(C)=C/Cc1cc(-c2coc3cc(O)ccc3c2=O)ccc1O [Corylifol A]
  OC43 Inhibition rate: -2.2%

## CCCC(=O)C(=O)O [2-Oxovaleric acid]
  OC43 Inhibition rate: -0.9%

## COc1ccc(/C=C/C(=O)O)cc1 [4-Methoxycinnamic acid]
OC43 Inhibition rate, 24 h
  OC43 Inhibition rate: -0.5%

## CSCC[C@H](NC(C)=O)C(=O)O [N-Acetyl-L-methionine]
  OC43 Inhibition rate: 0.8%

## C[C@@H]1CC[C@@]2(OC1)O[C@H]1C[C@H]3[C@@H]4CC=C5C[C@@H](O)C[C@@H](O[C@@H]6O[C@H](C)[C@H](O)[C@H](O[C@@H]7OC[C@@H](O)[C@H](O)[C@H]7O)[C@H]6O[C@@H]6O[C@@H](C)[C@H](O)[C@@H](O)[C@H]6O)[C@]5(C)[C@H]4CC[C@]3(C)[C@H]1[C@@H]2C [Ophiopogonin D]
OC43 Inhibition rate, 24 h
  OC43 Inhibition rate: 1.6%

## C[C@@H]1CC[C@@]2(OC1)O[C@H]1C[C@H]3[C@@H]4CC=C5C[C@@H](O[C@@H]6O[C@H](CO)[C@@H](O)[C@H](O[C@@H]7O[C@H](CO)[C@@H](O)[C@H](O)[C@H]7O)[C@H]6O[C@@H]6O[C@@H](C)[C@H](O)[C@@H](O)[C@H]6O)CC[C@]5(C)[C@H]4CC[C@]3(C)[C@H]1[C@@H]2C [Gracillin]
  OC43 Inhibition rate: 7%

## C[C@@H]1CC[C@@]2(OC1)O[C@H]1C[C@H]3[C@@H]4CC=C5C[C@@H](O[C@@H]6O[C@H](CO)[C@@H](O)[C@H](O)[C@H]6O[C@@H]6O[C@@H](C)[C@H](O)[C@@H](O)[C@H]6O)CC[C@]5(C)[C@H]4CC[C@]3(C)[C@H]1[C@@H]2C [Prosapogenin A]
  OC43 Inhibition rate: -12%

## C[C@H]1CC[C@@]2(OC1)O[C@H]1C[C@H]3[C@@H]4CC=C5C[C@@H](O[C@@H]6O[C@H](CO)[C@@H](O)[C@H](O[C@@H]7OC[C@@H](O)[C@H](O)[C@H]7O)[C@H]6O[C@@H]6O[C@@H](C)[C@H](O)[C@@H](O)[C@H]6O)CC[C@]5(C)[C@H]4CC[C@]3(C)[C@H]1[C@@H]2C [Liriope muscari baily saponins C]
  OC43 Inhibition rate: 66.1%

## C[C@@H]1CC[C@@]2(OC1)O[C@H]1C[C@H]3[C@@H]4CC=C5C[C@@H](O)C[C@@H](O[C@@H]6O[C@H](C)[C@H](O)[C@H](O[C@@H]7OC[C@@H](O)[C@H](O)[C@H]7O)[C@H]6O[C@@H]6O[C@@H](C)[C@H](O)[C@@H](O)[C@H]6O)[C@]5(C)[C@H]4CC[C@]3(C)[C@H]1[C@@H]2C [Ophiopogonin D']
OC43 Inhibition rate, 24 h
  OC43 Inhibition rate: -0.3%

## C[C@@H]1CC[C@@]2(OC1)O[C@H]1C[C@H]3[C@@H]4CC=C5C[C@@H](O)C[C@@H](O[C@@H]6O[C@H](C)[C@H](O)[C@H](O[C@@H]7OC[C@@H](O)[C@H](O)[C@H]7O)[C@H]6O[C@@H]6O[C@H](CO)[C@@H](O)[C@H](O)[C@H]6O)[C@]5(C)[C@H]4CC[C@]3(C)[C@H]1[C@@H]2C [Saponin C, from Liriope muscari]
  OC43 Inhibition rate: 66.4%
